GLA spleen mod: alpha-galactosidase A (human) modulation | AID 2107 | P06280 | human spleen homogenate, 4MU-alpha-Gal fluorescence, 40 min | 240,000 compounds, 0.008% hits | Potency, µM (series often up to 80 µM), for inactives: at the top dose activity change, negative = inhibition, hits mostly inhibitors;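 further: potency means the concentration at half of the fitted maximal effect; 0% = enzyme with vehicle and -100% = no enzyme basal signal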
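Human spleen homogenate (1 ug) as enzyme source, 4-methylumbelliferyl-alpha-D-galactopyranoside 1 mM final, citrate/phosphate pH 5.0 with 0.01% Tween-20. Compounds 40 min at 37C, NaOH/glycine stop; fluorescence Ex 365/Em 440, Hill-fit AC50.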
GAA glycogen mod: GAA glycogen-cleavage inhibition or activation. P10253. recombinant GAA, glycogen substrate, Amplex Red glucose oxidase fluorescence. Potency, µM (top dose mostly 76.4 µM), for inactives: top-dose activity change, negative = inhibition, actives largely listed as inhibitors. 300,000 compounds, 0.38% hits. AID 2100;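 further: potency means the concentration at half of the fitted maximal effect; 0% = full enzyme reaction and -100% = no-enzyme basal signal; the screen sought inhibitors and activators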
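Natural-substrate format: glycogen cleavage by 4 nM human enzyme, glucose read by Amplex Red coupling (Ex 573, Em 610 nm). Normalized to enzyme and no-enzyme controls.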
GLA inh pH 4.5: inhibitors of human alpha-galactosidase A at pH 4.5. P06280. activity change, negative = inhibition, % at 105 µM. purified enzyme, 4-MU-alpha-Gal fluorescence, pH 4.5. AID 1467. 230,000 tested, under 10 active;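 further: 0% = full activity with enzyme and -100% = basal without enzyme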
Target sequence (P06280 whole entry, looked up): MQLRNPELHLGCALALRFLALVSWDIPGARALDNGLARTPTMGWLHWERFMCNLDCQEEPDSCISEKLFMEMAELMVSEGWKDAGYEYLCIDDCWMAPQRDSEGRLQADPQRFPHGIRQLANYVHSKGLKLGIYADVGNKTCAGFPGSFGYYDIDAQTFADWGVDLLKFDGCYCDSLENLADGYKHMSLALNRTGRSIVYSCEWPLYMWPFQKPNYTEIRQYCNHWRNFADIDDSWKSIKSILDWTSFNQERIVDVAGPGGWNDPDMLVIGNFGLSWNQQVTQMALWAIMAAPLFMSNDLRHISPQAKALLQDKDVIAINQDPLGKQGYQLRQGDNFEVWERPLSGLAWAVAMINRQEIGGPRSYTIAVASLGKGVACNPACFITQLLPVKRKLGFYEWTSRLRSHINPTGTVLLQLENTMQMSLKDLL
GAA inhib: inhibitors of human lysosomal alpha-glucosidase; P10253; purified human GAA, 4-MU-alpha-glucoside fluorescence; Potency, µM (doses to about 76.9 µM), inactives show top-dose activity change, negative = inhibition, usual class: inhibitors; 200,000 compounds, 0.005% hits; AID 1466;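 further: potency means the concentration at half of the fitted maximal effect; plate controls were uninhibited enzyme wells for no effect and no-enzyme background for full effect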
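Compounds are titrated up to 77 uM against 4 nM human enzyme. Substrate 4-methylumbelliferyl-alpha-D-pyranoside (400 uM) reacts 20 min at room temperature in pH 5.0 buffer; liberated 4-methylumbelliferone is read at 440 nm.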
GAA spleen mod: lysosomal alpha-glucosidase (human) modulation; P10253; human spleen homogenate, 4-MU-alpha-glucoside fluorescence; Potency, µM (highest dose often 79.9 µM), for inactives: at the top dose activity change, negative = inhibition, actives largely listed as inhibitors; 240,000 compounds, 0.006% hits; AID 2112;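 further: potency means the concentration at half of the fitted maximal effect; 0% = enzyme with vehicle and -100% = no enzyme basal signal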
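Human spleen homogenate (1 ug) with 4-methylumbelliferyl-alpha-D-glucopyranoside (1 mM final) in 50 mM citrate/phosphate pH 5.0, 0.01% Tween-20; 40 min at 37 C. Stopped at pH 10; 4-MU fluorescence Ex 365/Em 440 nm; AC50 by Hill fit.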
N370S GC: N370S glucocerebrosidase modulation, Gaucher chaperone candidate. N370S GC spleen homogenate, 4MU-glucoside fluorescence. 330,000 compounds, 0.092% hits. Potency, µM (highest dose often 59.4 µM), for the others: at the highest dose activity change, negative = inhibition, actives largely listed as inhibitors. P04062. AID 2101;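 further: potency means the concentration at half of the fitted maximal effect; 0% = full enzyme activity and -100% = no enzyme basal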
* hit, by the source's call; ? = inconclusive; / = not tested or not shown; ! = not confirmed by another sample; [ ] = another dose, or the depositor's remark. The list is not random: actives were taken first. Their share in the collection is about 0.43%. The call rests on the fitted dose curve; in most records, active means well fitted curve in the direction sought with a large enough effect; inconclusive means small, poorly fitted or top-dose-only effect, or another doubt; inactive means no such curve, though single readings can be large; an effect the other way counts as inactive or inconclusive.

SMILES	GLA spleen mod	GAA glycogen mod	GLA inh pH 4.5	GAA inhib	GAA spleen mod	N370S GC
CCOC(=O)c1c(C)[nH]c(NC(=O)Nc2c(C)n(C)n(-c3ccccc3)c2=O)c1C	1.3%	31.6µM*	-2.9	-3.8%	-19.9%	2.7%
C/C(=N\N1CCN(C2c3ccccc3-c3ccccc32)CC1)c1ccncc1	-12.1%	28.2µM*	3.2	?	4.8%	1.0%
N#Cc1c(NC(NC(=O)c2ccco2)C(=O)c2ccccc2)sc2c1CCCC2 (centres undefined)	0.1%	22.4µM*	-10.5	-7.5%	-1.3%	?
Oc1ccc(/C=N/Nc2ccnc3cc(Cl)ccc23)cc1O	6.7%	44.7µM*	-0.7	/	0.0%	-11.0%
CSc1ccc(-c2nc3cccc(C)n3c2Nc2ccc(Cl)cc2)cc1	/	5.62µM*	/	/	/	/
CCOC(=O)Cc1csc(NC(=O)NC2(C(F)(F)F)Oc3ccccc3O2)n1	0.9%	17.6µM*	-4.4	-8.8%	-5.1%	-8.3%
CC(=O)Oc1ccc2c(C)cc(=O)oc2c1	?	-0.4%	?	?	?	?
Cc1cccnc1Nc1nc(-c2ccc(O)c(O)c2)cs1	0.2%	7.08µM*	0.0	?	-1.0%	-13.8%
Cc1ccc(S(=O)(=O)N2CCN(CC(=O)N/N=C\c3ccc(O)c(O)c3)CC2)cc1	-18.2%	6.31µM*	3.8	/	?	-19.5%
COc1cccc(CNC(=O)Nc2cccs2)c1	5.7%	?	-6.1	-3.9%	-17.1%	-13.5%
Cc1cc(C)cc(N2C(N)=NC(N)=NC2c2cccc(Cl)c2)c1 (centres undefined)	/	-13.3%	/	/	/	-24.6%
COc1cc(C2NC(=O)NC(C)=C2C(=O)OCc2ccc(C)cc2)cc(OC)c1OC (centres undefined)	/	6.0%[76.3 µM]	/	/	/	-14.9%
CC(C)(C)NC(=S)Nc1ccc(Nc2ccccc2)cc1	0.2%	14µM*	-6.9	-7.8%	?	16.3%
O=c1ccc2cc(O)c(O)cc2o1	?	6.31µM*	?	?	5.2%	?
Cc1ccc(C)c(NC(=O)C2CCCN(S(=O)(=O)c3ccc4[nH]c(=O)ccc4c3)C2)c1 (centres undefined)	/	31.6µM*	/	/	/	-22.8%
O=C1C2=C(C(=O)c3ccccc31)C1O[C@](CCCCN3C(=O)c4ccccc4C3=O)(Cc3ccccc31)O2	/	-1.9%[15.3 µM]	/	/	/	3.0%[12.8 µM]
CCCS(=O)(=O)N1CC(=O)N(c2cccc(F)c2)C(C)(C(=O)NC2CCCCCC2)C1 (centres undefined)	/	20.1%[76.3 µM]	/	/	/	/
Cc1ccn2c(NC3CCCC3)c(-c3ccccn3)nc2c1	6.6%	?	0.4	-2.4%	4.8%	-12.1%
CSc1cccc(-n2cc(-c3ccc4c(c3)OCO4)[nH]c2=O)c1	-16.7%	35.2µM*	2.8	-2.8%	-5.8%	-21.7%
Cc1ccc(C2CC(=O)Oc3cc(C)c(Cl)cc32)cc1 (centres undefined)	17.1%[119 µM]	/	5.7	/	1.0%[119 µM]	5.4%[89.1 µM]
C=C1c2cccc(C(F)(F)F)c2O[C@H](C(=O)OCC)[C@@H]1CCCCCC	-5.2%[119 µM]	/	-2.3	/	8.0%[119 µM]	5.4%[89.1 µM]
COc1cc(C2NC(=O)NC(C)=C2C(=O)OCc2ccc(C)cc2)cc(OC)c1O (centres undefined)	7.8%	9.92µM*	4.5	1.0%	9.7%	-0.4%
Cc1cccc(NS(=O)(=O)c2ccc(C(=O)N3CCN(c4ccccc4O)CC3)cc2)c1C	/	4.47µM*	/	/	/	-5.4%
COC(=O)CNC(=O)C1CCN(S(=O)(=O)c2cccc3nsnc23)CC1	/	11.2µM*!	/	/	/	-26.5%
Cc1cc(C)c2c(-n3cccc3)c(C(=O)NCC(C)c3ccccc3)sc2n1 (centres undefined)	/	1.9%[76.3 µM]	/	/	/	/
SMILES	GLA spleen mod	GAA glycogen mod	GLA inh pH 4.5	GAA inhib	GAA spleen mod	N370S GC
Cc1c(NS(=O)(=O)c2ccccc2)cc(C(C)C)c(O)c1S(=O)(=O)c1ccc(Cl)cc1	/	11.2µM*	/	/	/	/
O=C(NN=C1C2CC3CC(C2)CC1C3)c1cc(Cl)ccc1O	10.6%	12.6µM*	-0.9	-3.3%	3.6%	0.4%
Nc1n[nH]c(N)c1N=Nc1ccc2c(c1)OCO2	-3.4%	12.6µM*	-3.0	-7.9%	-1.9%	-11.6%
CN1/C(=N\O)c2cccc3cccc1c23	7.0%	35.2µM*	2.6	2.8%	5.2%	-1.8%
NC(=NCc1ccccc1)NC(=O)c1nc(Cl)c(N)nc1N	?	/	9.6	/	8.91µM*!	?
CC12C=C(/C=C/CCc3ccco3)C(C)(C1)C(CCc1ccco1)CC2=O (centres undefined)	-0.5%[17.5 µM]	/	/	/	5.5%[17.4 µM]	-3.1%[12.8 µM]
CCOc1ccc(CCNC(=O)CCc2c(C)nc3c(c(C)nn3-c3ccccc3)c2C)cc1OCC	/	-4.8%[76.3 µM]	/	/	/	/
COc1cc(C2CC(=O)Oc3c2c(=O)[nH]c2ccccc32)cc(OC)c1OC (centres undefined)	/	50.1µM*	/	/	/	/
O=C(CN1C(=O)CCC1=O)NNc1ccc2ccccc2c1	-8.6%	11.2µM*	6.1	6.4%	4.9%	-16.0%
CCOc1cc(/C=C2\SC(=O)N=C2N)ccc1O	6.1%	-22.6%	-3.6	-4.6%	-2.2%	-6.9%
Fc1ccc(N=Cc2ccc[nH]2)cc1	/	-17.6%	/	/	/	-12.0%
COC(=O)[C@@H](N)Cc1ccc(O)c(O)c1	10.5%	/	-1.6	/	2.4%	-2.3%
COc1ccc(OC)c(S(=O)(=O)Nc2ccc(O)c3ccccc23)c1	1.2%	14.1µM*	2.4	-1.6%	-6.7%	19.0%
CS(=O)(=O)NNC(=O)c1cc2cc3ccccc3nc2s1	5.4%	15.7µM*	-2.3	-6.4%	5.4%	7.4%
C=CCn1c(SCC(=O)NC2CCCC2)nc2scc(-c3ccco3)c2c1=O	-7.5%	2.0%	3.4	-6.7%	-7.2%	12.6µM*
Cn1c(=O)c(-c2cccc(Cl)c2)nc2cncnc21	8.4%	/	/	/	4.5%	2.4%
O=[N+]([O-])c1ccccc1NC(=S)N/N=C/c1ccc(O)c(O)c1	-9.3%	3.55µM*	3.1	-7.3%	-5.7%	-10.9%
CCOC(=O)CCN1C(=O)[C@H]2[C@H]3[C@H](O)[C@H](O)C/C(=N/NC(=O)OCc4ccccc4)[C@H]3CC[C@@H]2C1=O	-2.0%[17.5 µM]	/	/	/	-2.7%[17.4 µM]	0.3%[12.8 µM]
COc1ccc2oc(=O)cc(CN3CCN(C(=O)c4ccccc4Br)CC3)c2c1	/	-11.4%[76.3 µM]	/	/	/	/
Cc1ccc(C2C3=C(CC(C)(C)CC3=O)OC3=C2C(=O)CC(C)(C)C3)cc1	1.1%	-9.2%	-1.3	5.7%	-2.2%	0.2%
CCN(CC)c1ccc(/C=N/Nc2cccc(C)c2)c(O)c1	-3.1%	-26.8%	2.1	1.3%	-8.8%	-1.9%
COc1cc(/C=C2/NC(=O)N(Cc3ccccc3F)C2=O)cc(OC)c1O	?	?	?	?	-14.4%	-17.0%

Assay outcomes: PubChem, National Center for Advancing Translational Sciences (NCATS)
